This is a sample that favours compounds with a hit; in the whole collection about 8% have one here.
LASV entry inh: Lassa virus entry inhibition; Potency, µM (titrated, usually from 37.9 µM), for inactives: at the highest dose activity change, negative = inhibition, most hits filed as inhibitors; AID 540256; Lassa virus pseudotype entry inhibition, cell reporter; 1.2% of 300,000 active; calls by dose curve; tested in HEK293 cells; further: potency means the concentration at half of the fitted maximal effect; on the % scale 0 is the no-effect control and ±100 the full control effect; nearly all actives have a fitted effect of over 50% in size
HCV inhibitor: HCV inhibition. Huh7.5.1 HCVcc-Cre infection, luciferase reporter, 44 h. Potency, µM (titrated, usually from 41.8 µM), for the others: top-dose activity change, negative = inhibition, hits mostly inhibitors. 3.4% of 340,000 active. AID 651820; active means well fitted inhibition curve with a large enough effect; inconclusive means small, poorly fitted or top-dose-only effect, or another doubt; inactive means no such curve, though single readings can be large or run the other way; further: potency means the concentration at half of the fitted maximal effect; on the % scale 0 is the no-effect control and ±100 the full control effect
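Whole-lifecycle infectious HCVcc-Cre system; cells 1,000/well, compound then virus (~0.5 moi) added 4 h after plating, 44 h culture. Luciferase read 15 sec following 15 min substrate incubation, room temp.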
Marburg entry inh: inhibitors of Marburg virus binding or cell entry; Marburg virus pseudotyped entry inhibition, cell reporter; Potency, µM (highest dose often 37.8 µM), for the others: top-dose activity change, negative = inhibition, most hits filed as inhibitors; 1.8% of 300,000 active; calls by dose curve; tested in HEK293 cells; further: potency means the concentration at half of the fitted maximal effect; on the % scale 0 is the no-effect control and ±100 the full control effect
HCMV inh: human cytomegalovirus inhibition; HFF cells, HCMV-luciferase reporter, 72 h; hits give low values; activity change, negative = inhibition, % at 57.5 µM; 4.5% of 410,000 active; AID 1259415; in the data active means activity change below about -60%; inconclusive means no clear call, values can overlap the other calls; inactive means above about -39%; further: on the % scale 0 is the no-effect control and ±100 the full control effect
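Human foreskin fibroblasts infected with luciferase-reporter HCMV at MOI 1 PFU/cell, compounds at two doses. Luciferase measured 72 h post infection; normalized to buffer-only basal and Salinomycin (10uM) controls.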
SARS PLpro yeast: SARS-CoV PLP inhibition in yeast. Potency, µM (highest dose often 32.9 µM), for inactives: at the top dose activity, positive = growth rescue, actives largely listed as activators. S. cerevisiae expressing SARS-CoV PLpro, growth rescue. 0.19% of 330,000 active; calls by dose curve; further: potency means the concentration at half of the fitted maximal effect; 0% is about no effect; nearly all actives have a fitted effect of over 55% in size
FMDV antiviral: blocks foot and mouth disease virus; 1.2% of 410,000 active; Potency, µM (titrated, usually from 57.9 µM), without a hit: at the highest dose activity change, negative = inhibition, hits mostly inhibitors; FMDV antiviral cell-based qHTS; calls by dose curve; tested in HEK293T cells; further: read-out not given here; potency means the concentration at half of the fitted maximal effect; on the % scale 0 is the no-effect control and ±100 the full control effect; nearly all actives have a fitted effect of over 45% in size
The depositor's hits bear a star; ? = inconclusive; . = no result shown; [ ] = another dose, or the depositor's remark.

SMILES	LASV entry inh	HCV inhibitor	Marburg entry inh	HCMV inh	SARS PLpro yeast	FMDV antiviral
Cc1ccc(Cl)cc1N1CCN(C(=O)c2sc3nc4n(c(=O)c3c2C)CCC4)CC1	-14%[46.1 µM]	.	.	-4	.	-13%
CCc1cccc(C)c1NC(=O)c1cn2c3c(ccc(Cl)c3c1=O)OC(C)C2 (centres undefined)	7%[46.1 µM]	.	.	-7	.	-1%
CCN(c1ccccc1)S(=O)(=O)c1ccc(OC)c(NC(=O)c2ccccc2OC)c1	-12%	?	18%	-8	-4%	-7%
COc1ccccc1NC(=O)c1c(Nc2ccccc2C)sc(C(=O)Nc2cccc(Cl)c2)c1N	?	13µM*	?	-97*	-15%	7.9µM*
COc1ccc(CN2CCC3(CC2)c2ccccc2[C@@H](NC(=O)c2ccccc2)[C@@H]3O)cc1O	.	.	.	.	.	4%
C(=Cc1c[nH]c2ccccc12)c1nccc2ccccc12	?	?	?	99	.	-68%
CCOc1ccc(C(=O)c2cn(CC(=O)Nc3cccc(OC)c3)c3cc4c(cc3c2=O)OCCO4)cc1	?	.	?	14	.	-15%
COc1cc(NC(=O)CCc2c(C)nc3cc(-c4ccccc4)nn3c2C)cc(OC)c1OC	14%[46.1 µM]	.	-12%[46.1 µM]	-104*	.	-22%
CSc1cccc(NC(=S)N(CCN(C)C)C(C)c2ccccn2)c1 (centres undefined)	?	?	10µM*	-38	-1%	-2%
COc1ccc(OC)c(C2Nc3c(C)cc(C)cc3-c3cc(C)nn32)c1 (centres undefined)	1%[46.1 µM]	.	-4%[46.1 µM]	11	.	-20%
CSc1nc(SCC(=O)NC(c2ccccc2)c2ccccc2)c2c3c(sc2n1)CN(C)CC3	?	1.8µM*	9.2µM*	-29	-4%	-1%
COc1ccc(NC(=O)CSc2cn(CCNC(=O)c3ccc(OC)cc3)c3ccccc23)cc1	?	.	?	-6	.	-24%
CCOc1cc(C(=O)Nc2ccc(C)cc2O)ccc1OCC(=O)N1CCOCC1	7%	?	-6%	22	.	-9%
O=C(/C=C/c1cccc([N+](=O)[O-])c1)NC(=S)Nc1cccc(NC(=O)c2ccccc2Cl)c1	?	-23%	?	-74*	-1%	?
COc1ccc(Cl)cc1N1CC(C(=O)Nc2nccs2)CC1=O (centres undefined)	?	?	?	-67*	.	-11%
Cc1cc(C(C)(C)C)oc1C(=O)N(CC(=O)NC1CCCC1)c1cccc(C(F)(F)F)c1	?	?	23µM*	.	-9%	.
COc1cccc(-n2c(SCc3ccccc3C)nc3c([nH]c4ccccc43)c2=O)c1	-22%[46.1 µM]	.	.	-35	.	-24%
CCn1c(SCC(=O)Nc2nc3ccc(C)cc3s2)nc2c(c1=O)SC(C)C2 (centres undefined)	-27%	7.9µM*	?	.	-5%	?
CCc1ccc2nc(N(CCCN(C)C)C(=O)c3ccc(C(=O)c4ccccc4)cc3)sc2c1	?	-23%	?	-98*	0%	-22%
CCOC(=O)c1cnc(SCC(=O)Nc2cc(OC)cc(OC)c2)nc1N	-21%	?	-1%	-60*	2%	0%
Cc1ccc(C2Oc3ccccc3C3=C2C(c2cccs2)n2ncnc2N3)cc1 (centres undefined)	?	13µM*	?	-14	8%	0%
CCOc1ccc(N2CC(C(=O)Nc3ccc4c(c3)OCCO4)CC2=O)cc1 (centres undefined)	15%	1%	-23%[46.1 µM]	-33	-1%	?
CC(=O)c1ccc(NS(=O)(=O)c2ccc(C)cc2)cc1	-5%	28%	-15%[46.1 µM]	26	7%	62%
CC(=O)Nc1ccc(C(=O)Nc2ccc(S(=O)(=O)N3CCCCC3)cc2)cc1	0%	?	3%	-21	-1%	-9%
O=C(NC12CC3CC(CC(C3)C1)C2)c1ccc(-c2ccc(Cl)cc2)o1	?	?	?	-24	0%	4%
SMILES	LASV entry inh	HCV inhibitor	Marburg entry inh	HCMV inh	SARS PLpro yeast	FMDV antiviral
O=C(Nc1cccc(S(=O)(=O)N2CCCCC2)c1)c1ccc(Cl)nc1	.	?	.	?	7%	14µM*
Cc1cc(NC(=O)c2ccc([N+](=O)[O-])cc2Cl)ccc1NC(=O)c1ccco1	-3%	7.9µM*	25%	32	-11%	2%
Cc1ccc(-c2nnc(NC3CCCCC3)c3ccccc23)cc1S(=O)(=O)N1CCN(C)CC1	?	-29%	?	-74*	?	.
CCC1C(=O)NCCN1Cc1ccc2c(c1)CN(Cc1cccc(OC)c1)CCO2 (centres undefined)	.	.	.	.	.	3%
COc1cccc(CN2CCC3(CCC(CNC(=O)c4ccco4)O3)CC2)c1OC (centres undefined)	.	.	.	.	.	-5%
CCc1ccc2nc(N(CCCN(C)C)C(=O)c3ccc(S(=O)(=O)N4CCCc5ccccc54)cc3)sc2c1	13µM*	?	?	-89*	-2%	?
CC1Cc2ccccc2N1C(=O)c1ccc(N2CCCCC2)c([N+](=O)[O-])c1 (centres undefined)	?	-17%	-25%	-35	-32%	-14%
COc1ccc(NS(=O)(=O)c2ccc3oc(Nc4ccc5c(c4)OCCO5)nc3c2)cc1	?	4µM*	-14%	-85*	0%	8%
Cc1ccc(S(=O)(=O)N(C)C)cc1NC(=S)N1CCN(Cc2ccc3c(c2)OCO3)CC1	.	13µM*	.	?	-1%	?
N#C/C(=C\N1CCN(Cc2ccc3c(c2)OCO3)CC1)c1nc2ccccc2s1	-5%	14µM*	-11%	-18	-6%	-28%
N#C/C(=N/O)c1nc(-c2ccccc2)cs1	.	.	15%	.	.	.
COc1ccccc1NC(=O)CN1CCN(CC(=O)Nc2ccc(OCc3ccccc3)cc2)CC1	11µM*	6%	?	?	-2%	?
CN1CCN(C(=S)c2ccc(N(C)C)cc2)CC1	-9%	-6%	9%	-108*	6%	25%
Cc1cc2nnc(SCC(=O)Nc3cc(S(=O)(=O)N4CCOCC4)ccc3Cl)n2c2ccccc12	14%	?	7.9µM*	?	14%	?
Cc1ccc(OCCCC(=O)Nc2sc3c(c2C(N)=O)CCC(C)C3)cc1 (centres undefined)	7%[46.1 µM]	.	.	6	.	4%
O=C(N/N=C1\C[C@@H](O)[C@@H](O)[C@@H]2[C@@H]3C(=O)N(C4CCCCC4)C(=O)[C@@H]3CC[C@@H]12)OCc1ccccc1	.	.	-13%[14.2 µM]	.	.	.
CN1CCC(C(=O)Nc2n[nH]c3nc(-c4ccc(O)cc4)c(Br)cc23)CC1	20µM*	.	.	.	.	.
Cc1ccccc1C(=O)Nc1nnc2n1CCS2	-3%[46.1 µM]	.	.	48	.	74%
Nc1c(C(=O)Nc2ccccc2)sc2nc3c(c(-c4ccco4)c12)CCC3	-16%	10µM*	-15%	-32	-7%	?
